Pf growth 96h = inhibits malaria parasite growth, 96 h | Potency, µM (top dose mostly 28.7 µM), for the others: top-dose activity change, negative = inhibition, actives largely listed as inhibitors | AID 504834 | P. falciparum luciferase reporter growth, 96 h | hit rate 6.9% among 320,000; also: % is scaled to controls: 0 for no effect and ±100 for the full control effect
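Erythrocytes infected with luciferase-expressing P. falciparum were dispensed at 2% hematocrit and 0.05% parasitemia (final), then incubated with compounds 96 hours at 37 C in 5% CO2. Luminescence after detection reagent addition reported growth.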
HCV inh = blocks hepatitis C virus | Huh7.5.1 HCVcc-Cre infection, luciferase reporter, 44 h | Potency, µM (doses to about 41.8 µM), inactives show at the highest dose activity change, negative = inhibition, most hits filed as inhibitors | hit rate 3.4% among 340,000 | AID 651820; also: % is scaled to controls: 0 for no effect and ±100 for the full control effect
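Luciferase read-out (15 sec integration) after a 15 min room-temperature substrate step quantifies HCVcc-Cre infection. Cells, 1,000 per well, had compound added 4 h post-plating, then virus at ~0.5 moi, and were cultured 44 h.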
Vaccinia Venus = vaccinia inhibition (Venus reporter) | Vaccinia virus Venus reporter expression, fluorescence | Potency, µM (doses to about 36.5 µM), inactives show top-dose activity change, negative = inhibition, hits mostly inhibitors | hit rate 0.46% among 330,000 | AID 720580; calls by dose curve; tested in A549 cells; also: % is scaled to controls: 0 for no effect and ±100 for the full control effect; nearly all actives have a fitted effect of over 30% in size
Pf growth 48h = P. falciparum growth inhibition at 48 hours (one generation). AID 504832. Potency, µM (series often up to 28.7 µM), without a hit: at the highest dose activity change, negative = inhibition, usual class: inhibitors. hit rate 5.9% among 310,000. P. falciparum luciferase growth in erythrocytes, 48 h; also: % is scaled to controls: 0 for no effect and ±100 for the full control effect
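Luciferase-expressing parasites in RBCs, 2% Hct / 0.1% parasitemia final; RPMI 1640 + 0.5% Albumax; 37 C, 5% CO2, one generation; luminescence read-out, lower signal = inhibition.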
VACV mCherry inh = inhibitors of vaccinia virus infection (mCherry reporter signal). Vaccinia virus mCherry reporter infection, fluorescence. Potency, µM (series often up to 36.5 µM), for the others: top-dose activity change, negative = inhibition, most hits filed as inhibitors. hit rate 0.63% among 310,000. AID 720579; calls by dose curve; tested in A549 cells; also: % is scaled to controls: 0 for no effect and ±100 for the full control effect; nearly all actives have a fitted effect of over 35% in size
NS1 function inh = blocks influenza NS1 protein function; hit rate 0.4% among 270,000; Potency, µM (top dose mostly 46.1 µM), without a hit: at the highest dose activity, positive = more growth; AID 2326; calls by dose curve; also: actives are rising curves; nearly all actives have a fitted effect of over 50% in size
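In this qHTS, NS1 from influenza A is expressed in budding yeast, where it slows growth. Cells are switched from glucose to 2% galactose medium (pH 6.0, -URA), treated with compound, and growth recovery is read at OD600.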
Active calls of the source: *; [ ] = remark or other dose. Compounds with a hit are over-represented: about 11% of the library has one in this group of screens. Unless noted, calls follow the shape of the dose curve; as a rule, active = well fitted inhibition curve with a large enough effect; inconclusive = small, poorly fitted or top-dose-only effect, or another doubt; inactive = no such curve, though single readings can be large or run the other way. Potency is read from the fitted curve at half-maximal effect.

C=CCOc1ccc(CNC(C)(C)CO)cc1OC was read as Pf growth 96h -6%, HCV inh 1%, Vaccinia Venus -3%, Pf growth 48h -14% and NS1 function inh 9%.
CCOC(=O)c1cc(C#N)c(Oc2cccc(C(F)(F)F)c2)nc1-c1ccccc1 was read as Pf growth 96h inconclusive, HCV inh inconclusive, Vaccinia Venus -17%, Pf growth 48h 13µM*, VACV mCherry inh inactive and NS1 function inh 6%.
`COc1cc(OC)c(NC(=O)CN(C)S(=O)(=O)c2ccc(-c3ccc(=O)[nH]n3)s2)cc1Cl` gave Pf growth 96h 8%, HCV inh inconclusive, Pf growth 48h 2.3µM* and NS1 function inh 17%.
`Cc1ccc(S(=O)(=O)CCC(=O)Nc2ccc3c(c2)OCO3)cc1` gave Pf growth 96h -24%, HCV inh 3%, Vaccinia Venus 11%, Pf growth 48h -6%, VACV mCherry inh 6% and NS1 function inh -9%.
`Cn1c(=O)[nH]c(=O)c2c1nc([N+](=O)[O-])n2Cc1ccccc1` gave Pf growth 96h 13µM*, HCV inh -84%, Vaccinia Venus 10µM*, Pf growth 48h 7.4µM*, VACV mCherry inh inconclusive and NS1 function inh -5%.
O=C(O)C(c1ccccc1)C(O)C1CC=CCC1 (stereo not drawn) was read as HCV inh 16%, Vaccinia Venus -13% and VACV mCherry inh -9%.
For COc1ccccc1/C=C\C(=O)O the results were Vaccinia Venus -5% and VACV mCherry inh -8%.
Screening Cc1cc(NS(=O)(=O)c2ccc(NC(=O)CCSc3ccc(F)cc3)cc2)nc(C)n1 returned Pf growth 96h 67%, HCV inh 2%, Pf growth 48h 96% and NS1 function inh 3%.
For COC(=O)/C=C1\S/C(=N/N=C/c2ccc(Cl)cc2)NC1=O the results were Pf growth 96h 8%, HCV inh 31%, Vaccinia Venus -21%[7.34 µM], Pf growth 48h 15µM*, VACV mCherry inh -2%[7.34 µM] and NS1 function inh -45%.
`COc1ccccc1Nc1nc(-c2sc(NC(=O)c3ccccc3)nc2C)cs1` gave Pf growth 96h inconclusive, HCV inh -34%, Vaccinia Venus -19%, Pf growth 48h inconclusive, VACV mCherry inh inconclusive and NS1 function inh 12%.
Screening CN(Cc1nc2ccccc2n1C)C(=O)c1ccco1 returned Pf growth 96h 1.7µM*, HCV inh 1%, Vaccinia Venus -1%, Pf growth 48h 15%, VACV mCherry inh inactive and NS1 function inh 8%.
Screening CCN(CC(=O)Nc1ccccc1C(F)(F)F)C(=O)Cc1ccc2c(c1)CCC2 returned Pf growth 96h 19%, HCV inh -8% and Pf growth 48h inconclusive.
`O=C(Cn1c(COc2ccccc2)nc2ccccc21)Nc1cc(Cl)cc(Cl)c1` gave Pf growth 96h inconclusive, HCV inh 1%, Vaccinia Venus -10%, Pf growth 48h inconclusive, VACV mCherry inh inactive and NS1 function inh 17%.
`COc1cccc(CN2CCCC(C(=O)N3CCCCC3)C2)c1OC` (stereo not drawn) gave Pf growth 96h -2%, HCV inh 4%, Pf growth 48h 0% and NS1 function inh 11%.
COc1ccc(Cl)cc1S(=O)(=O)N1CCC(C(=O)NC2CC2)CC1 was read as Pf growth 96h 8.3µM*, HCV inh 10%, Vaccinia Venus 0%, Pf growth 48h inconclusive, VACV mCherry inh -5% and NS1 function inh 2%.
For O=c1c2ccccc2nc(SCc2ccc(F)cc2Cl)n1CCCN1CCOCC1 the results were Pf growth 96h inconclusive, HCV inh 10µM*, Pf growth 48h inconclusive and NS1 function inh -9%.
`Cc1cccc(-c2nc(Nc3ccc(N4CCOCC4)cc3)c3ccccc3n2)c1` gave Pf growth 96h inconclusive, HCV inh inconclusive, Vaccinia Venus -23%, Pf growth 48h 9.3µM*, VACV mCherry inh -16% and NS1 function inh 6%.
`Cc1cccc(-c2nnc(SCC(=O)NC3CCCCC3)o2)c1` gave Vaccinia Venus -9% and VACV mCherry inh -9%.

Source: PubChem
